From the supplement of paper PMC7156485
“And” between values parts separate entries of the source, which are not always exact repeats. Equal values may be shown once. Where a name gives a salt, the structure may show the parent alone. ± gives the standard deviation of the averaged measurements.

Experiments:
Settings in all cases: concentration: 10 µM; 24 h
[1] = tested on: HCC1569; assay: cell number relative to DMSO (% of DMSO); higher = more cells (less growth inhibition / toxicity)
In short: (§1)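 H1.0 nuclear intensity or cell number is stated as percent of the plate control, based on the median of replicates, and HCC1569 values were smoothed for positional effects. These came from HCC1569 and TDF cells treated with compounds at 10 µM for 24 h at 37 °C in triplicate, then fixed in 3.7% formaldehyde and stained with a rabbit anti-H1.0 antibody, an AlexaFluor 647 secondary and DAPI.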

[2] = tested on: TDF; assay: as above
In short: as §1

[3] = tested on: TDF; assay: H1.0 immunofluorescence intensity relative to DMSO (% of DMSO); higher = stronger H1.0 induction, active = 120 or more
In short: as §1

[4] = tested on: HCC1569; assay: H1.0 immunofluorescence intensity relative to DMSO (% of DMSO); higher = stronger H1.0 induction, active = 140 or more
In short: as §1
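Throughout, for H1.0 immunofluorescence intensity relative to DMSO: TDF is a line of transformed human dermal fibroblasts of mesenchymal origin.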
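Throughout, for cell number relative to DMSO: TDF denotes transformed human dermal fibroblasts of mesenchymal origin.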

SMILES	cell number [1]	cell number [2]	H1.0 immunofluorescence intensity [3]	H1.0 immunofluorescence intensity [4]
CN(C)c1ccc(O)c2c1CC1CC3C(N(C)C)C(=O)C(C(N)=O)=C(O)C3(O)C(=O)C1=C2O.Cl (stereo not given)	99.2	96.9	95.5 (inactive)	91.5 (inactive)
O=C1CC(c2ccccc2)Oc2cc(O)cc(O)c21 (stereo not given) [Pinocembrin]	106	100	99 (inactive)	91.1 (inactive)
CN(CCOc1ccc(CC(Nc2ccccc2C(=O)c2ccccc2)C(=O)O)cc1)c1ccccn1 (stereo not given)	102	104	92.6 (inactive)	88.2 (inactive)
CN(Cc1cnc2nc(N)nc(N)c2n1)c1ccc(C(=O)NC(CCC(=O)O)C(=O)O)cc1 (stereo not given) [Methotrexate]	81.7	86.5	92.8 (inactive)	87 (inactive)
CCN(CC)CCCCN1c2ccccc2Oc2ccc(Cl)cc21.Cl	88.8	86.3	110 (inactive)	159 (active)
N#CCNC(=O)c1ccc(-c2ccnc(Nc3ccc(N4CCOCC4)cc3)n2)cc1	64.8	36.1	132 (active)	127 (inactive)
CC(C)(C)NCC(O)COc1nsnc1N1CCOCC1 (stereo not drawn) [S(-)-Timolol maleate]	97.5	104	93 (inactive)	110 (inactive)
CC(C)(C)NCC(O)c1ccc(O)c(CO)c1.CC(C)(C)NCC(O)c1ccc(O)c(CO)c1.O=S(=O)(O)O (stereo not given) [Salbutamol hemisulfate]	99.9	103	84.9 (inactive)	106 (inactive)
CC(=O)NC(CSCC=C(C)CCC=C(C)C)C(=O)O (stereo not given)	101	101	93 (inactive)	103 (inactive)
Cn1c(=O)c2[nH]c(-c3ccc(S(=O)(=O)O)cc3)nc2n(C)c1=O [8-(p-Sulfophenyl)theophylline]	101	109	93.8 (inactive)	89 (inactive)
COc1ccc(-c2ccc3cc(C(=O)O)ccc3c2)cc1C12CC3CC(CC(C3)C1)C2 [Adapalene]	85.4	88.7	99.5 (inactive)	102 (inactive)
Cc1cc(Nc2cc(N3CCN(C)CC3)nc(Sc3ccc(NC(=O)C4CC4)cc3)n2)n[nH]1 [Tozasertib]	70.4	46.5	99.2 (inactive)	156 (active)
O=C1C=CC(=C2NC(c3ccncc3)=C(c3ccc(F)cc3)N2)C=C1	79.5 and 79.7	95.1 and 96.9	97.7 (inactive) and 97.1 (inactive)	125 (inactive) and 124 (inactive)
O=C1NCCN1CCN1CCC(c2cn(-c3ccc(F)cc3)c3ccc(Cl)cc23)CC1	66.8	39.3	213 (active)	139 (inactive)
CC(C=CC1=C(C)CCCC1(C)C)=CC=CC(C)=CC(=O)O [13-cis Retinoic acid]	98.1 ± 4.4	104 ± 2.9	92.9 (inactive)	111 (inactive)
Clc1ccc2c(c1)CCc1cccnc1C2=C1CCNCC1 [Desloratadine]	98.1	102	109 (inactive)	108 (inactive)
COCCCOc1ccnc(CS(=O)c2nc3ccccc3[n-]2)c1C.[Na+] (stereo not given)	101	90.9	103 (inactive)	106 (inactive)
COc1ccc(-c2cc(=O)c3c(O)cc(O)cc3o2)cc1 [Acacetine]	98.4	95.3	100 (inactive)	90.7 (inactive)
Cc1cncc2cccc(S(=O)(=O)N3CCCN(C(=O)CN)CC3C)c12.Cl.Cl.O (stereo not given) [Rho Kinase Inhibitor IV]	78.3	42.8	98.4 (inactive)	131 (inactive)
COc1ccccc1N1CCN(CCCCNC(=O)c2ccc3ccccc3c2)CC1 [N-{4-[4-(2-methoxyphenyl)-1-piperazinyl]butyl}-2-naphthamide]	96.6	98.1	96.7 (inactive)	114 (inactive)
CC1(C)CCC=[N+]1[O-] [5,5-Dimethyl-1-pyrroline-N-oxide]	100	105	94.2 (inactive)	99.5 (inactive)
CC(=O)OCC(CCn1cnc2cnc(N)nc21)COC(C)=O [Famciclovir]	103	97.4	99.2 (inactive)	111 (inactive)
Nc1ccn(C2OC(CO)C(O)C2(F)F)c(=O)n1 (stereo not given) [Gemcitabine]	74.8	42.4	122 (active)	96.6 (inactive)
COc1ccccc1N1CCN(CCN(C(=O)C2CCCCC2)c2ccccn2)CC1.O=C(O)C=CC(=O)O	104	102	101 (inactive)	100 (inactive)
CCCCCC(O)C=CC1C=CC(=O)C1CC=CCCCC(=O)O (stereo not given) [Prostaglandin A2]	103	110	95.6 (inactive)	104 (inactive)
